Bead autofluor: compound fluorescence in toxin protease inhibitor counterscreen; compound autofluorescence counterscreen, microsphere flow cytometry; active compounds read high; 360,000 compounds, 3.1% hits; fluorescence intensity (no concentration beside the values); AID 624483; in the data active = fluorescence intensity above about 16000; inconclusive = no clear call, values can overlap the other calls
CCHF vOTU inh: CCHFV vOTU protease inhibition. AID 651958. 370,000 compounds, 0.55% hits. inhibition, % at 11.5 µM. Pep-AMC fluorescence; in the data active = inhibition above about 30%
BoNT-A LC inh2: blocks Botulinum neurotoxin A light chain protease | inhibition, % at 10 µM | 360,000 compounds, 0.17% hits | multiplex microsphere protease substrate cleavage, flow cytometry
BoNT-F LC inh: BoNT F light chain protease inhibition | Multiplex microsphere protease cleavage assay, flow cytometry | inhibition, % at 10 µM | 360,000 compounds, 0.22% hits | AID 588497; in the data active = inhibition above about 35%, passing the limit was not always enough; inconclusive = no clear call, values can overlap the other calls
Anthrax LF inh2: inhibitors of Bacillus anthracis lethal factor protease; multiplex microsphere protease cleavage assay, LF; inhibition, % at 10 µM; 360,000 compounds, 0.12% hits; AID 588501
Target sequence (P15917 whole entry, looked up): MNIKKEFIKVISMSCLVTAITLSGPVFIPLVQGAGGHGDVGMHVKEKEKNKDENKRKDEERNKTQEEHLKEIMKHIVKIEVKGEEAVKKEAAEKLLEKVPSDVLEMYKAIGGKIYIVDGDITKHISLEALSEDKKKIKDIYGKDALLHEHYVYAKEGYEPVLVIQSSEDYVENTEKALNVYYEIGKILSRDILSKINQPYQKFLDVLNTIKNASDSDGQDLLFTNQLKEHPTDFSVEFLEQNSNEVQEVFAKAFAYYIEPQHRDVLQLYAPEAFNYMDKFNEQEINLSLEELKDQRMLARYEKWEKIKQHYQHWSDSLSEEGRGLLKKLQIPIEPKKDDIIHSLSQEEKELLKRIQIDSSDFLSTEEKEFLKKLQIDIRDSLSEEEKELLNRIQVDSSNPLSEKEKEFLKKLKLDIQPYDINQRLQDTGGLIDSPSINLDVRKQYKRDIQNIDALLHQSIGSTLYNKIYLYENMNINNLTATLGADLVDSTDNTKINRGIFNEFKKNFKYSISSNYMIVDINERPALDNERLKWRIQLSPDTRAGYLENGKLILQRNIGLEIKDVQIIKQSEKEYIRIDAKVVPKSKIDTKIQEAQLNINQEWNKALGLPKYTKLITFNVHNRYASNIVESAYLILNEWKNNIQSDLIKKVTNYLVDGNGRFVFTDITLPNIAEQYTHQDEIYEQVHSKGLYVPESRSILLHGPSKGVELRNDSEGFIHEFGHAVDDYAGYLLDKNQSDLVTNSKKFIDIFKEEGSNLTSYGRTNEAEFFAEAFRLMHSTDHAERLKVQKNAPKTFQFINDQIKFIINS
3CLpro inhibitor: SARS-CoV 3CLpro protease inhibition. 290,000 compounds, 0.14% hits. P0C6X7. AID 1706. inhibition, % at 6 µM. recombinant SARS-CoV 3CLpro, quenched FRET peptide cleavage; in the data active = inhibition above about 12%
Hits are given with their value; i = inactive; ? = inconclusive; nt = not tested or not shown. Only some compounds are listed: those with a hit (about 3.9% of all), similar ones and a draw of the others. Cut-off read from the data, not from the text of the source, unless noted: active = inhibition above about 30%; inconclusive = no clear call, values can overlap the other calls; inactive = below that.

SMILES	Bead autofluor	CCHF vOTU inh	BoNT-A LC inh2	BoNT-F LC inh	Anthrax LF inh2	3CLpro inhibitor
O=C(Nc1nc(-c2ccccc2)cs1)c1cccc([N+](=O)[O-])c1	20697	i	i	i	i	i
CC12CCC(C(=O)Nc3ccc4c(c3)OCCO4)(OC1=O)C2(C)C (centres undefined)	23818	i	i	i	i	i
CCc1ccc(-c2nc(CN3CCC(C(=O)NCc4ccc(F)cc4)CC3)c(C)o2)cc1	24227	i	?	i	i	i
C=CCN1C(=O)[C@@H](CC(=O)NCCC(C)C)[C@]2(C(=O)OC)CCCCC=C12	nt	i	nt	nt	nt	nt
O=C(c1cc(=O)[nH]c2ccccc12)N1CCN(c2ccc([N+](=O)[O-])cc2)CC1	i	i	i	i	i	i
COc1ccccc1NC(=O)c1csc(-n2nc(C)cc2C(F)(F)F)n1	21807	i	?	i	i	i
Cc1cccc(NC(=S)NNC(=O)c2ccco2)c1	i	i	i	i	i	i
CCc1c(C(=O)Nc2nnc(C3CC3)s2)csc1C	21291	i	?	i	i	i
O=C1OC(N2CCN(Cc3ccccc3)CC2)c2ccccc21 (centres undefined)	?	i	i	i	i	i
COc1ccc(OC[C@@H](O)CN2CCC(C(O)(c3ccccc3)c3ccccc3)CC2)cc1	nt	i	nt	nt	nt	nt
Cc1ccc([C@@H]2CC=C(C(=O)O)[C@H](c3ccc(F)cc3)N2S(=O)(=O)c2ccc(C)cc2)cc1	i	i	i	i	i	nt
Cc1ccc([C@H]2C[C@]34CN(Cc5ccccc5)S(=O)(=O)[C@H]3C[C@H]2O4)cc1	nt	i	nt	nt	nt	nt
COc1ccc(N2CCCN(CC(=O)Nc3ccc(Cl)c(Cl)c3)CC2)cc1	nt	i	nt	nt	nt	nt
Cc1cc(NC(=O)c2cc(S(=O)(=O)N3CCCCC3)ccc2C)no1	i	i	i	i	i	nt
COC(=O)[C@]12C[C@H](CC(=O)NCc3ccc(OC)c(OC)c3)C(=O)N(CCc3ccc(OC)c(OC)c3)C1=C[C@H](COCc1ccccc1)O[C@@H]2C	nt	i	nt	nt	nt	nt
COc1ccc(C(=O)NNC(=O)CSc2nnc(-c3ccc(O)cc3)n2C)cc1	i	i	i	i	i	i
CCC(C)[C@H](NC(=O)NCc1ccco1)C(=O)OC (some centres undefined)	i	i	i	?	i	i
COP(=O)(O)[C@@H](CC(C)C)NC(=O)OCc1ccccc1	nt	i	nt	nt	nt	nt
O=S(=O)(c1ccccc1Br)N(Cc1cn(Cc2ccccc2)nn1)C1CC1	nt	i	nt	nt	nt	nt
CC(=O)CSc1nc2ccc(Nc3nc(N4CCOCC4)nc(N4CCOCC4)n3)cc2s1	16232	i	i	i	i	i
COC(=O)N1CCN(c2ccc(C(C)=O)cc2)CC1	18481	i	?	i	i	i
O=C(CCNS(=O)(=O)c1cccc2nsnc12)N1CC(=O)N(CCc2ccccc2)C(=O)C1	21566	i	?	i	i	i
CC(C)[C@H](NC(=O)c1ccc(Cl)cc1Cl)C(=O)N1CCC[C@H]1C(=O)NCc1ccccc1	nt	i	nt	nt	nt	nt
Nn1c(SCC(=O)NC2CCCCC2)nnc1-c1cc(-c2ccc(Cl)cc2)n[nH]1	nt	i	nt	nt	nt	nt
COc1ccc(OC)c(C(C)NC(C)=O)c1 (centres undefined)	18227	i	i	i	i	i
SMILES	Bead autofluor	CCHF vOTU inh	BoNT-A LC inh2	BoNT-F LC inh	Anthrax LF inh2	3CLpro inhibitor
CC(C)c1c(C(=O)N/N=C/c2ccc3c(c2)OCO3)nnn1-c1nonc1N	i	i	i	i	i	i
COc1ccccc1-c1nnc2sc(COc3ccc(Cl)cc3Cl)nn12	i	i	i	i	i	i
COC(=O)CCCCC1SCC2NC(=O)NC21O (centres undefined)	i	i	i	79	i	i
CC(=O)c1ccc(NC(=O)CN2C(=O)/C(=C/C=C/c3ccccc3)SC2=S)cc1	i	i	47	i	i	i
CCN(CC)C(=O)CSc1nc2ccccc2c(=O)n1OC(C)C	17014	i	i	i	i	i
O=C(Nc1ccc2c(c1)OCO2)c1cccc(S(=O)(=O)N2CCOCC2)c1	i	i	i	i	i	i
CCOc1ccc(CCNC(=O)COC(=O)c2cccnc2OCC)cc1OCC	16322	i	i	i	i	i
Cc1nnc(SCC(=O)Nc2nsc(-c3ccccc3)n2)s1	21832	i	i	i	i	i
Fc1ccc(C(c2nnnn2C2CCCC2)N2CCc3ccccc32)cc1 (centres undefined)	17043	i	i	i	i	i
COC(=O)[C@]12C[C@H](CC(=O)NCC34CC5CC(CC(C5)C3)C4)C(=O)N(Cc3ccco3)C1=C[C@H](C(C)(C)C)O[C@@H]2C	nt	i	nt	nt	nt	nt
Cc1noc(C)c1C(=O)Nc1c(F)cc(F)cc1Br	23289	i	i	i	i	i
Cc1cc(C)c2cc(C#N)c(NCCCNC(=O)CCC(=O)O)nc2c1	21922	i	?	i	i	i
O=C1C(Cl)=C(N2CCC(C(=O)O)CC2)C(=O)c2ccccc21	i	nt	i	i	i	i
O=C(NCc1cccc(Cl)c1)c1cccnc1	18154	i	?	i	i	i
CCOC(=O)c1sc(NC(=O)c2ccc(=O)[nH]c2)nc1C	i	i	i	37	i	i
CN(C(=O)[C@@H](C1CC1)[C@@H](O)c1ccc(Cl)cc1)c1ccccc1	nt	i	nt	nt	nt	nt

Assay outcomes from PubChem BioAssay.
